{"source": "PubChem BioAssay (EPA / NIEHS)", "note": "Calls of active or inactive are those of the source. How the source made its calls: active means hit-call score of the fitted dose curve at least 0.9, where 1 is the maximum; inactive means score below 0.9."}
{"read-out": "Cellular tumor antigen p53 (Homo sapiens) (UniProt P04637)", "assay": "LTEA_HepaRG_TP53: Life Technologies and Expression Analysis (LTEA) Assay for Tumor Protein P53 (TP53) using HepaRG (AID 2283537)", "conditions": "mRNA level, 48 h; actives raise or lower the signal", "summary_of_the_method": "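Gain or loss of TP53 mRNA signal is scored relative to 0.5% DMSO after 48 h chemical treatment of HepaRG liver cells, tested in duplicate at eight half-log concentrations up to 100 uM.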"}
{"compound": "CCN(CC)CCNc1ccc(CNC=O)c2sc3ccc(OC)cc3c(=O)c12", "AC50": "16.6 µM (active)"}
{"compound": "N#C[C@@H]1CC(F)(F)CN1C(=O)CNC1CC2CCC(C1)N2c1ncccn1", "note": "(stereo partly specified)", "outcome": "inactive"}
{"compound": "CN(C)C=O", "outcome": "inactive"}
{"compound": "O=C(OCCOCCOC(=O)c1ccccc1)c1ccccc1", "outcome": "inactive"}
{"compound": "CCCCCCCCC(=O)O", "outcome": "inactive"}
{"compound": "CC[C@H](c1ccc(O)cc1)[C@@H](CC)c1ccc(O)cc1", "AC50": "80.1 µM (active)"}
{"compound": "CC(C)(C)c1ccc(O)c(C(C)(C)C)c1", "outcome": "inactive"}
{"compound": "O=[N+]([O-])c1ccc(O)cc1", "outcome": "inactive"}
{"compound": "CCCCOCCO", "outcome": "inactive"}
{"compound": "OCCC(F)(F)C(F)(F)C(F)(F)C(F)(F)C(F)(F)C(F)(F)F", "outcome": "inactive"}
{"compound": "CCC(C)(C)C1CCC(O)CC1", "note": "(stereo unspecified)", "outcome": "inactive"}
{"compound": "NC(=O)N1C(=O)C(C(=O)c2cc(Cl)cs2)c2cc(F)c(Cl)cc21", "note": "(stereo unspecified)", "AC50": "94.4 µM (active)"}
{"compound": "CCCCCCC(=O)O", "outcome": "inactive"}
{"compound": "ClC1=C(Cl)C(Cl)(Cl)C(Cl)=C1Cl", "outcome": "inactive"}
{"compound": "COCC(C)OCC(C)O", "note": "(stereo unspecified)", "outcome": "inactive"}
{"compound": "C[C@@H]1C[C@H]2[C@@H]3CCC4=CC(=O)C=C[C@]4(C)[C@@]3(F)[C@@H](O)C[C@]2(C)[C@@]1(O)C(=O)COP(=O)(O)O", "outcome": "inactive"}
{"compound": "CCCCC(CC)COC(=O)CCCCC(=O)OCc1ccccc1", "note": "(stereo unspecified)", "outcome": "inactive"}
{"compound": "O=C(O)Cc1cc(I)c(Oc2cc(I)c(O)c(I)c2)c(I)c1", "AC50": "59.1 µM (active)"}
{"compound": "CCc1nn(C2CCCCC2)c2cc(C3(C#N)CCC(C(=O)O)CC3)ccc12", "note": "(stereo unspecified)", "AC50": "50 µM (active)"}
{"compound": "CCCCCCCCOC(=O)CCCCCCCCC(=O)OCCCCCCCC", "outcome": "inactive"}
{"compound": "Oc1cccc(O)c1", "outcome": "inactive"}
{"compound": "CCc1ccc(CCOc2ccc(CC3SC(=O)NC3=O)cc2)nc1", "note": "(stereo unspecified)", "AC50": "80.4 µM (active)"}
{"compound": "OCCC(F)(F)C(F)(F)C(F)(F)C(F)(F)C(F)(F)C(F)(F)C(F)(F)C(F)(F)F", "outcome": "inactive"}
{"compound": "CCCCCCCCCCCCc1ccccc1S(=O)(=O)O", "AC50": "58.1 µM (active)"}
{"compound": "Cc1oc(-c2ccccc2)nc1CCOc1ccc(C[C@H](Nc2ccccc2C(=O)c2ccccc2)C(=O)O)cc1", "AC50": "86.1 µM (active)"}
{"compound": "c1ccc2c(c1)ccc1ccccc12", "outcome": "inactive"}
{"compound": "CCCCC(CC)COC(=O)CCCCC(=O)OCC(CC)CCCC", "note": "(stereo unspecified)", "outcome": "inactive"}
{"compound": "CC(C)CCCCCCOC(=O)CCCCC(=O)OCCCCCCC(C)C", "outcome": "inactive"}
{"compound": "COc1ccc([N+](=O)[O-])cc1N", "outcome": "inactive"}
{"compound": "Cc1cc(CCN2CCN(c3nsc4ccccc34)CC2)cc2c1NC(=O)CC2(C)C", "AC50": "80.4 µM (active)"}
{"compound": "CCCOc1sc(C(=O)N2CCC(c3cc(CN)ccc3F)CC2)c(C)c1Br", "outcome": "inactive"}
